Bioassay records deposited in PubChem BioAssay by National Center for Advancing Translational Sciences (NCATS).
In the library only some 5.3% were active in any assay of this set; here they are far more common.
KDM4E inh: blocks human JMJD2E demethylase activity; B2RXH2; JMJD2E catalytic domain, FDH-coupled NADH fluorescence (FDH is formaldehyde dehydrogenase); Potency, µM (highest dose often 57.1 µM), hits mostly inhibitors; actives 1.6% (n = 230,000); AID 2147; active = well fitted inhibition curve with a large enough effect, not every such curve was filed as active; inconclusive = small, poorly fitted or top-dose-only effect, or another doubt; inactive = no such curve, though single readings can be large or run the other way; also: nearly all actives have a fitted effect of over 50% in size
Target sequence (B2RXH2 1-337 limits assumed): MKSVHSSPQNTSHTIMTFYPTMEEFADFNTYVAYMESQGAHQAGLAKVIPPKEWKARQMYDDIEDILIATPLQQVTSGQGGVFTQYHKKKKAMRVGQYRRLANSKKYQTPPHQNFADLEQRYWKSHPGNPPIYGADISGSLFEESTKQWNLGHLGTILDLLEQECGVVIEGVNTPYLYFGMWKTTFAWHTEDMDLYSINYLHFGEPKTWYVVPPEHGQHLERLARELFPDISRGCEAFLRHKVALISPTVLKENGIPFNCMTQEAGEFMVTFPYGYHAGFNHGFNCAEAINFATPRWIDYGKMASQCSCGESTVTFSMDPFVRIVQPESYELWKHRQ
Coupling enz: inhibits coupling enzyme system, counter-screen for aldolase hits | activity change, negative = inhibition, % at 58.2 µM, hits read low | actives 0.67% (n = 290,000) | AID 2472 | coupling enzyme system counterscreen, AmpLite Red fluorescence; in the data active = activity change below about -30%
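Final compound at 57.5 uM, incubated 10 min at RT with coupling enzyme reagent (glyceraldehyde-3-phosphate), then 20 min with substrate and AmpLite Red detection. Fluorescence read at 525/598 nm; tests interference with the coupling assay, not aldolase inhibition.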
Tau fibril FP: inhibitors of human tau fibril formation; P10636; K18 P301L tau heparin fibrillization, Alexa594 FP, 6 h; Potency, µM (highest dose often 57.7 µM), most hits filed as inhibitors; actives 0.39% (n = 280,000); also: nearly all actives have a fitted effect of over 55% in size
Target sequence (P10636 561-689 P618L limits assumed): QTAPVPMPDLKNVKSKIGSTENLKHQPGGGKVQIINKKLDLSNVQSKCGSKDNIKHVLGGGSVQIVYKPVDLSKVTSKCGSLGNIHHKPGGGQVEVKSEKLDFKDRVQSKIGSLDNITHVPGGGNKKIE
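Read-out: fluorescence polarization of Alexa 594-labeled tau (0.24 uM), 555 nm excitation, 632 nm emission. Mixtures held 15 uM unlabeled K18 P301L, compound and 20 uM heparin, pH 7 acetate buffer, incubated 6 hr at 37 C.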
Tau fluor cs: counter-screen for tau fibril formation inhibitors | tau K18 P301L Alexa594 fluorescence, heparin fibrillization | Potency, µM (titrated, usually from 57.7 µM) | actives 0.93% (n = 280,000) | AID 1463; also: nearly all actives have a fitted effect of over 55% in size
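Human K18 P301L tau (15 uM unlabeled plus 0.24 uM Alexa 594-labeled, final) in 100 mM sodium acetate pH 7 was mixed with compound and 20 uM heparin and incubated 6 hr at 37 C.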
Tau ThT inhib: inhibitors of human tau fibril formation, thioflavin T binding; recombinant tau K18 P301L (four-repeat tau fragment), heparin-induced fibrillization, ThT fluorescence; Potency, µM (top dose mostly 57.4 µM), most hits filed as inhibitors; actives 2.1% (n = 270,000); AID 1460; also: nearly all actives have a fitted effect of over 55% in size
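Recombinant human tau K18 fragment […] carrying P301L, 15 uM unlabeled plus 0.24 uM Alexa 594-labeled, was fibrillized with 20 uM heparin in 100 mM sodium acetate pH 7 for 6 hr at 37 C; 30 uM ThT fluorescence read after 1 hr.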
Sfp inh: Sfp phosphopantetheinyl transferase inhibition; Q9F4F7; actives 3.5% (n = 310,000); Biochemical Sfp PPTase activity, qHTS; Potency, µM, hits mostly inhibitors;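 also: the enzyme is Sfp with the accession as filed and its product quenches rhodamine fluorescence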
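With Hepes-Na pH 7.6 buffer containing 10 mM MgCl2, Sfp (15 nM) modified BHQ-2-YbbR (12.5 uM) using rhodamine-CoA (5 uM). Two reads 30 minutes apart at 525/598 nm yielded each well's rate.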
Numbers stand for hits; 0 = inactive; ? = inconclusive; - = not tested or not shown; [ ] = dose if it differs, or a comment. Unless noted, calls follow the shape of the dose curve; as a rule, active = well fitted curve in the direction sought with a large enough effect; inconclusive = small, poorly fitted or top-dose-only effect, or another doubt; inactive = no such curve, though single readings can be large; an effect the other way counts as inactive or inconclusive.

SMILES	KDM4E inh	Coupling enz	Tau fibril FP	Tau fluor cs	Tau ThT inhib	Sfp inh
COc1cc(C2NC(=O)NC(C)=C2C(=O)OC(C)(C)C)ccc1OCC(=O)O (centres undefined)	0	0	0	0	0	0
Cc1nc(NC(=O)/C=C/c2ccco2)sc1C	?	0	0	0	0	71µM
Cc1cc(C)c2[nH]c(=O)c(C(c3nnnn3C(C)(C)C)N(Cc3ccco3)CC3CCCO3)cc2c1 (centres undefined)	0	-40	0	0	0	?
CC1=CN2C(=N)/C(=C/c3ccc([N+](=O)[O-])o3)C(=O)N=C2S1	28µM	-32	?	?	13µM	35µM
CN(C)c1ccc(SC#N)cc1	0	0	?	?	10µM	0
Cc1ccc(S(=O)(=O)NCC(Nc2cccc(Cl)c2)c2ccccc2)cc1 (centres undefined)	-	-	?	?	0	-
NC(CCC(=O)NCS(=O)(=O)O)C(=O)O (centres undefined)	0	-	0	0	0	50µM
CC(=O)NCC(=O)OCC(=O)Nc1nc(-c2ccccc2)cs1	0	0	0	0	0	0
Cc1ccc(/C=C2\C(=O)NC(=O)N2C)o1	-	0	-	-	-	39.8µM
O=C(N/N=C/c1ccccc1O)NC12CC3CC(CC(C3)C1)C2	-	0	-	-	-	0
Cc1ccc(/C=C/C(=O)Nc2cccc3ncccc23)o1	0	0	0	0	?	20µM
CC(=O)OC[C@@H]1O[C@H](CCON=C(C)C)C=C[C@@H]1OC(C)=O	-	0	0[11.6 µM]	?	?	0
COc1ccccc1NC(=O)Cn1c(=O)n(-c2ccc(C)cc2)c(=O)c2ccc(C(=O)NCc3ccco3)cc21	-	-	0	0	0	-
O=C(O)CSc1c2c(nc3cc(C(=O)NCCN4CCOCC4)ccc13)CCC2	0	0	0	0	0	89.1µM
COc1cccc(N2CCN(c3cnc4ccccc4n3)CC2)c1	0	0	0	?	?	79µM
COc1ccc(CNC(=O)c2ccc(CS(=O)Cc3ccccc3Cl)o2)cc1 (centres undefined)	-	-	0	0	0	-
Cc1cncc(C(=O)O)[n+]1[O-]	-	-	-	-	-	0
COc1ccc2nc(SCC(=O)NC(C)(C)C)[nH]c2c1	0	0	0	0	0	0
CCOc1cc(/C=N/Nc2ncnc(Cl)c2N)ccc1O	0	0	0	0	?	0
CC(C)(C)c1ccc(/C=N/Nc2nncn2N)cc1	-	0	-	-	-	0
CN1CCN(c2ncc3ncc(=O)n(CCC#N)c3n2)CC1	-	0	-	-	-	0
CC1=CC(C)(C)Nc2ccccc21	?	0	0	0	0	79.4µM
O=C(Cc1cccs1)N/N=C/c1ccccn1	0	0	0	0	0	?
CCN1C(=O)C2(C(C(=O)c3ccc(C)o3)=C(O)C(=O)N2CCCN2CCOCC2)c2ccccc21 (centres undefined)	0	0	0	0	0	2.5µM
CCOc1ccc(/C=C/C(=O)Nc2sc3c(c2C(=O)OC)C(C(=O)OC)CC3)cc1 (centres undefined)	-	-	?	?	3.16µM	-
SMILES	KDM4E inh	Coupling enz	Tau fibril FP	Tau fluor cs	Tau ThT inhib	Sfp inh
N#Cc1ccc(/C=C/C(=O)c2cccnc2)cc1	0	0	0	0	?	50.1µM
OCCC1CN(Cc2c(O)ccc3ccccc23)CCN1CCc1ccccc1 (centres undefined)	?	-38	0	?	?	0
CN(C)c1ccc(P(=O)(OC2CCCCC2)C(O)c2ccncc2)cc1 (centres undefined)	22µM	0	?	0	?	0
COc1cc2c(C#N)c(N3CCc4ccccc4C3)nc(N)c2c(N)n1	?	-49.3	0	14.1µM[quencher]	?	35.5µM
N#Cc1c(N(CCO)CCO)nc(N)c2c(N)nc3c(c12)CC(=O)N3CC1CCCO1 (centres undefined)	?	-38	0	0	?	?
Cc1ccsc1/C=C1/C(=O)NN(c2ccccc2)C1=O	0	0	0	0	?	0
CCn1c(SCC(=O)c2ccccc2)nc2sc3c(c2c1=O)CCN(C)C3	?	0	?	0	?	50.1µM
COC(=O)Cn1c(=O)c2cccn2c2ccc(F)cc21	-	-	0	0	0	-
CCOc1ccc(NC(=O)c2sc3nc(N4CCOCC4)c4c(c3c2N)CC(C)(C)OC4)cc1	-	-	-	-	-	0
COC(=O)C1=C(C(=O)OC)[C@@H]2N(Cc3ccccc3)c3ccccc3[C@@]23C[C@@H](C(=O)OC)N(S(=O)(=O)c2ccc(Br)cc2)C3=N1	0[11.4 µM]	0	0[11.6 µM]	0[11.6 µM]	0[11.5 µM]	0
NCC(c1ccccc1)c1c[nH]c2ccccc12 (centres undefined)	0	0	0	0	0	0
COc1cc(NS(=O)(=O)c2ccc(Nc3nc(-c4cccc([N+](=O)[O-])c4)cs3)cc2)nc(OC)n1	0	0	?	?	17.8µM	0
COc1ccc(S(=O)(=O)c2c(Nc3ccccc3F)sc(C(=O)c3cccc(OC)c3)c2N)cc1	-	-	?	0	0	-
COc1ccc(C(=O)N/N=C/c2ccc(OC)c(CN3CCc4cc(OC)c(OC)cc4C3C)c2)cc1 (centres undefined)	?	0	0	0	?	100µM
COC1(OC)N=C(NC(=O)Nc2ccccc2)C2(C#N)C(c3ccccc3)C12C#N (centres undefined)	0	0	?	0	20µM	0
CC1CCN(c2ccc(/C=N/n3nnnc3N)cc2[N+](=O)[O-])CC1	0	0	0	0	?	0
CNC(=S)N/N=C/c1ccc(-c2ccc(C(=O)O)cc2)o1	?	0	0	0	?	45µM
CCN(CC)c1nc2c3c(nc4c(c3c1C#N)CC(=O)N4c1ccc(Cl)cc1)NC(C)=N2	0	0	?	?	16µM	?
Cc1ccc(-n2c(CCC(=O)O)ccc2-c2cccs2)cc1C	?	0	0	0	?	45µM
CC(=O)NN1C(=O)/C(=C\c2ccc(O)cc2)SC1=S	0	0	0	0	?	0
O=C(/C=C/c1ccco1)Nc1ccc(Cl)c(-c2nc3cc(Cl)ccc3o2)c1	-	-	?	?	0	-
